PubChem BioAssay (NCI)
About 83,000 compounds went through this panel and 20% of them were active in at least one assay; those are over-represented in the sample as a whole.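 Results are percent growth after 48 hours of single-concentration exposure. 100 means growth as in untreated cells, lower positive values show inhibition; negative values down to -100 show cell death.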 Calls of active or inactive are those of the source. The calls were made as follows: active = growth percent below 10; inactive = the rest.

What follows are compounds tested on MDA-MB-468 breast (assay: NCI-60 one-dose screen, 48 h (100 = growth as untreated, 0 = no growth, -100 = all killed)). Settings: 10 µM unless noted.

Structure (SMILES) | growth
N#Cc1c(-c2ccc(Cl)cc2)nc(SCc2ccc(F)cc2)nc1N1CCNCC1 | -62.5% (active)
O=C1CSC(=O)N1Cc1cc2ccccc2nc1Cl | 97.8% (inactive)
COc1cc(C2CC(c3ccc(Cl)cc3)=NN2C=O)ccc1OS(=O)(=O)c1ccc(C)cc1 (centres undefined) | 60.6% (inactive)
Clc1ccc(-n2ncc3c(NCCCN4CCOCC4)ncnc32)cc1 | 74.4% (inactive)
COc1cc(Cn2ccc3c2-c2oncc2CC3)cc(OC)c1 | 10.9% (inactive)
C[C@H](C(=O)N[C@@H](Cc1ccc(-c2ccccc2)cc1)C(=O)NC1CC(C)(C)NC(C)(C)C1)c1ccc(-c2ccccc2)c(F)c1 | -65.9% (active)
O=C(Nc1cccc([N+](=O)[O-])c1)NN1CCCCCC1 | 88.7% (inactive)
C=CC(=O)Nc1cccc(Oc2nccc(Nc3nnc(C4CC4)s3)n2)c1 | 102% (inactive)
COc1cc(-c2cc(=O)oc3cc(O)ccc23)cc(OC)c1OC | 74.2% (inactive)
COC(=O)[C@]12CC[C@@H](C)[C@H](C)[C@@H]1C1=CC[C@@H]3[C@@]4(C)C/C(=N\O)[C@H](O)[C@@]5(C)COC(=C45)C[C@@]3(C)[C@]1(C)CC2 | -71.7% (active)
CCOC(=O)Nc1nccs1 | 120% (inactive)
NC(=O)C12C(=O)NC(=O)C1(C(=O)O)C21CCCC1 (centres undefined) | 112% (inactive)
COc1ccc(S(=O)(=O)NCCNc2nccc(-c3c(-c4cccc([N+](=O)[O-])c4)nc4sccn34)n2)cc1 | 69.7% (inactive)
CCN(CC)c1ccc(/C=C/C2=[N+](C)c3ccccc3C2(C)C)cc1 | 20.4% (inactive)
